Bioassay records as filed in PubChem.
An excerpt weighted towards active compounds, which were near 19% of everything screened.
KB-V1 cytotox = KB-V1 MDR subline cytotoxicity; KB-V1 MDR cells viability, CellTiter-Glo, 72 h; Potency, µM (doses to about 46.1 µM), usual class: cytotoxic; hit rate 3.4% among 400,000; also: nearly all actives have a fitted effect of over 60% in size
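qHTS viability screen in drug-selected KB-V1 MDR cells: 72 h compound treatment at 37 degrees C, ATP luminescence end point.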
HT1080 IDH1KD tx = HT-1080 IDH1 knockdown cell toxicity (counter line); HT-1080 IDH1 knockdown viability, ATP luminescence, 48 h; Potency, µM (titrated, usually from 46.1 µM), for inactives: at the top dose activity, negative = toxicity, most hits filed as cytotoxic; hit rate 2% among 360,000; AID 686971;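 also: 0% = DMSO wells and -100% = cell-free medium wells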
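% activity derives from luminescence (CellTiter-Glo), normalised to DMSO and no-cell wells. HT-1080-IDH1KD cells, 750/well, had 48 h compound exposure at 37 °C.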
KB-3-1 cytotox = kills parental KB-3-1 adenocarcinoma cells; KB-3-1 viability, CellTiter-Glo ATP luminescence, 72 h; Potency, µM (highest dose often 46.1 µM), usual class: cytotoxic; hit rate 1.4% among 400,000; also: nearly all actives have a fitted effect of over 60% in size
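Parental KB-3-1 adenocarcinoma cells in phenol-red-free DMEM with 10% FBS were pin-treated with compounds at several concentrations, incubated 72 h at 37 °C, and viability read by CellTiter-Glo luminescence; concentration-effect curves were fitted after normalization.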
DT40 TDP1 no CPT = qHTS for Inhibitors of human tyrosyl-DNA phosphodiesterase 1 (TDP1): qHTS in cells in absence of CPT. hit rate 15% among 420,000. Potency, µM (doses to about 46.2 µM), for the others: at the top dose activity change, negative = growth inhibition, usual class: inhibitors. AID 686978, 2013. DT40 Tdp1-/- hTDP1 cells, no CPT, ATP luminescence, 48 h; also: nearly all actives have a fitted effect of over 55% in size
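Readout: luminescence from CellTiter-Glo after 30 min in the dark at RT. Cells: DT40 Tdp1-/- with stable hTDP1, 400/well. Exposure: compounds alone, ≥48 hr, 37 °C.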
TDP1 cell CPT = growth inhibition of DT40 Tdp1-/-;hTDP1 cells with camptothecin (screen for TDP1 inhibitors); AID 686979; chicken DT40 Tdp1-/-;hTDP1 cells + 20 nM CPT, ATP luminescence, 48 h; Potency, µM (top dose mostly 46.2 µM), without a hit: at the highest dose activity change, negative = growth inhibition, hits mostly inhibitors; hit rate 12% among 420,000; also: nearly all actives have a fitted effect of over 55% in size
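Chicken DT40 Tdp1-/- cells stably complemented with human TDP1 were seeded at 400 cells/well in medium containing 20 nM camptothecin, exposed to pin-transferred compounds, and grown at 37 °C for at least 48 hr. Viability was read as ATP luminescence.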
HT1080-NT tox = kills 2HG-producing HT-1080-NT fibrosarcoma cells; HT-1080-NT fibrosarcoma viability, CellTiter-Glo ATP luminescence, 48 h; Potency, µM (top dose mostly 46.1 µM), for inactives: at the highest dose activity, negative = less viability, hits mostly cytotoxic; hit rate 1.6% among 360,000;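 also: NT is the 2HG producing partner of a matched IDH1 knockdown line; 0% = DMSO-treated cells and -100% = media-only wells without cells; nearly all actives have a fitted effect of over 55% in size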
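Compounds were tested in concentration-response format on HT-1080-NT cells for 48 hours at 37 degrees C. Cell viability came from CellTiter-Glo luminescence; curves were classified by r2, response magnitude and activity.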
Starred values were filed as active, the others as inactive; i = inactive; ? = inconclusive; · = no result shown; [ ] = another dose, or the depositor's remark. Calls follow the shape of the dose curve; as a rule, active = well fitted curve in the direction sought with a large enough effect; inconclusive = small, poorly fitted or top-dose-only effect, or another doubt; inactive = no such curve, though single readings can be large; an effect the other way counts as inactive or inconclusive. Unless noted, % is scaled to controls: 0 for no effect and ±100 for the full control effect; potency is read from the fitted curve at half-maximal effect.

SMILES	KB-V1 cytotox	HT1080 IDH1KD tx	KB-3-1 cytotox	DT40 TDP1 no CPT	TDP1 cell CPT	HT1080-NT tox
CCOC(=O)C1=CCN(S(=O)(=O)c2ccccc2C)C1c1ccc(Br)cc1 (centres undefined)	i	?	i	?	?	?
CC(=O)OCc1cnc(C)c2oc(=O)c(C(=O)Nc3cccc(F)c3)cc12	i	·	i	·	·	·
O=c1c2ccccc2nc(/C=C/c2ccc([N+](=O)[O-])o2)n1CCCO	?	2.9µM*	5.8µM*	1.2µM*	0.58µM*	2.9µM*
Cc1ccc(C(O)c2ncc(-c3cccc(C(F)(F)F)c3)[nH]2)cc1F (centres undefined)	i	?	i	13µM*	26µM*	?
CCOC(=O)C1=CN(CC)S(=O)(=O)NC1CCc1ccccc1 (centres undefined)	i	-10%	i	-30%	-14%	0%
CC(=O)Nc1ccc(NC(=O)CSc2ncc(C(=O)Nc3ccc(F)cc3)c(=O)n2C)cc1	i	?	i	21µM*	18µM*	-22%
COc1ccc(/C=C/C(=O)Nc2nc3n(n2)C(c2ccccc2)C=C(c2ccccc2)N3)cc1 (centres undefined)	i	·	i	5.8µM*	7.3µM*	·
Fc1ccc(C2=CC(c3ccc(F)cc3)n3c(nc4ccccc43)N2)cc1 (centres undefined)	?	·	?	5.2µM*	15µM*	·
COc1ccc(CCNC(=O)C2CC3Cn4c(nc5ccccc54)C3N2C)cc1 (centres undefined)	i	8%	i	0%	-20%	-12%
N#C/C(=C(/O)COC(=O)CSc1ccc2ccccc2c1)c1nc2ccccc2[nH]1	i	6%	?	2.9µM*	5.2µM*	-1%
COc1cc(/C=N/Nc2ccccn2)ccc1O	i	-20%	i	-2%	-7%	-4%
CCOc1ccc(-n2c(-c3ccccc3)c[n+]3c2CCC3)cc1	?	8.2µM*	i	1µM*	1µM*	?
COc1ccc(NC(=O)COC(=O)c2ccc(S(=O)(=O)N(C)c3ccccc3OC)cc2)cc1OC	i	5%	i	-12%	-1%	1%
Cc1ccccc1Nc1nc(N)nc(C)c1Br	i	-14%	i	15µM*	?	-5%
CC(Oc1ccc(Cl)cc1)C(=O)Nc1ccccc1N1CCOCC1 (centres undefined)	?	3%	i	21µM*	?	2%
NCC(=O)NNC(=O)OCC1c2ccccc2-c2ccccc21	i	4%	i	-4%	-18%	-11%
CCn1c2c(c(=O)n3ncc(C(=O)N4CCN(c5ccc(C(C)=O)cc5)CC4)c13)CN(Cc1ccc(OC)cc1)CC2	i	·	21µM*	2.6µM*	4.1µM*	·
O=C(NCc1ccccn1)c1ccc(Cn2c(=S)[nH]c3ccccc3c2=O)cc1	i	1%	i	?	-26%	-13%
O=C(Nc1cccc2ccccc12)c1csc([C@@H]2O[C@H](CO)[C@H](O)[C@H](O)[C@H]2O)n1	i	0%	i	-5%	-8%	21%
S=c1nccc(-c2ccc3c(c2)CCO3)[nH]1	i	3%	i	?	10µM*	3%
Cc1ccc(C)c2c(C)ccnc12	i	·	i	-4%	-15%	·
CC(CCc1ccc(O)cc1)N(C)CCc1ccccc1 (centres undefined)	i	7%	i	-3%	-27%	7%
COc1ccc(C2C(=O)N(C3CCCCC3)CC(=O)N2CCc2ccc(C)cc2)cc1OC (centres undefined)	i	·	i	?	?	·
CCOc1ccc(Nc2cc(C)nc(N3CCOCC3)n2)cc1	i	-16%	i	?	-25%	-17%
COCCNC(=O)C1CCCN(C(=O)c2cncc(Br)c2)CC1 (centres undefined)	i	10%	i	-4%	1%	-1%
SMILES	KB-V1 cytotox	HT1080 IDH1KD tx	KB-3-1 cytotox	DT40 TDP1 no CPT	TDP1 cell CPT	HT1080-NT tox
Cc1noc(C)c1COc1ccc(C(=O)N2CCCC(C(N)=O)C2)cc1 (centres undefined)	?	0%	i	9%	-1%	-4%
CCCn1nc2cc(C(=O)NCCc3cccs3)ccc2c1OCC	i	12%	i	18µM*	-16%	3%
CCCCN(C)c1c(C)nc2ccc(C(=O)NCc3ccc4c(c3)OCO4)cn12	?	-5%	i	23µM*	?	-17%
O=c1[nH]c2cc([N+](=O)[O-])ccc2c2ccc([N+](=O)[O-])cc12	i	18%	i	15µM*	9.2µM*	16%
O=C(c1cc2nc(-c3cccs3)cc(C(F)(F)F)n2n1)N1CCCc2ccccc21	i	-2%	i	?	18µM*	5%
CC(=O)c1cccc(S(=O)(=O)N2CCN(c3nc(-c4cccs4)nc4ccccc34)CC2)c1	i	·	i	?	?	·
CC(=O)SCC(CC(=O)c1ccc(C)cc1)C(=O)O (centres undefined)	·	·	·	-1%	8%	·
CCc1ccc(C2=C(C)C(N3CCC(C(=O)NCCc4ccco4)CC3)=NS2(=O)=O)cc1	·	·	·	18µM*	?	·
C=CCOc1cccn2c(N(C)C(=O)c3ccncc3)c(CC)nc12	i	8%	i	-12%	4%	23%
CC(O)(COc1ccccc1)c1ccc2c(c1)CN(Cc1cccc3cccnc13)CCO2 (centres undefined)	·	·	·	?	14%[9.04 µM]	·
